Screens as filed in PubChem.
The list is not random: actives were taken first. Their share in the collection is about 3.2%.
CHT block = inhibitors of human choline transporter CHT; Q9GZV3; CHT-expressing cells, membrane potential dye, choline response; stronger effect = lower value; B-score at 10 µM; 310,000 tested, 0.86% active; AID 488975;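 active = B-score over 3 SD under the library average, and starting fluorescence ratio not unusually high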;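 note: choline stimulus applied at its EC90 after an EC20 pre-addition; B-score computed on integrated fluorescence ratio after choline addition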
TMEM16A inh = blocks the mouse calcium-activated chloride channel TMEM16A; Q8BHY3; HEK293 TMEM16A/YFP iodide influx fluorescence, ionomycin; normalized B-score (activity score, 25-100; higher = stronger inhibition) at 10 µM; 310,000 tested, 1.2% active;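 active = ratio plate-corrected score three or more library SD toward inhibition, starting fluorescence score within five deviations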;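 note: score derived from kinetic fluorescence span divided by baseline fluorescence per well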
Target sequence (Q8BHY3 whole entry, looked up): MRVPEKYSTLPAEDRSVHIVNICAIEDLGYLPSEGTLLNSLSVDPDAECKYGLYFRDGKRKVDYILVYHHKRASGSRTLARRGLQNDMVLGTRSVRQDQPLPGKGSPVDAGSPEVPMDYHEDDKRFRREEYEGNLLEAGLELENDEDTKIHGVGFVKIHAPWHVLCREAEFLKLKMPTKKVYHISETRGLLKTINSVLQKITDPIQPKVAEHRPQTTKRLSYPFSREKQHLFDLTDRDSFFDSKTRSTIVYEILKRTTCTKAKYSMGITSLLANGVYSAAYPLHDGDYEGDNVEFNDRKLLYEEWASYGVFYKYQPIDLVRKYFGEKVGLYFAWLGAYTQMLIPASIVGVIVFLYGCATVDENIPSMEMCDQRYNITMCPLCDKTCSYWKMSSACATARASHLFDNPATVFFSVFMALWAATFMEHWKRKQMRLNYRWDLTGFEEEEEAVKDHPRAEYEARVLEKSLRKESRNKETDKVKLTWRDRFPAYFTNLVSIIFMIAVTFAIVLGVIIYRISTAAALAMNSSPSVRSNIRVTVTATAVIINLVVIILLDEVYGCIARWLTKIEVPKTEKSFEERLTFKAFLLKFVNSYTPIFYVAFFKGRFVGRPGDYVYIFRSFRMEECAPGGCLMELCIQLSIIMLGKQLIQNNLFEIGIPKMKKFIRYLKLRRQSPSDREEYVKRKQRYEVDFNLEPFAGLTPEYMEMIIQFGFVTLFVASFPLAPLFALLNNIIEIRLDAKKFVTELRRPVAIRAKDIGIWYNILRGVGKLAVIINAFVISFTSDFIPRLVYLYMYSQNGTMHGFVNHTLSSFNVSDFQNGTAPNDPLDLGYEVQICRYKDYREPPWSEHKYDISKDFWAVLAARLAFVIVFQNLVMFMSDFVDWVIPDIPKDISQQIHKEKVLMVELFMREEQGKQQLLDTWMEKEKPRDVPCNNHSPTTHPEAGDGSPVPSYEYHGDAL
PHOSPHO1 block = inhibitors of human PHOSPHO1 phosphatase; recombinant PHOSPHO1, absorbance phosphatase assay; inhibition, % at 13.3 µM; 290,000 tested, 1.1% active; Q8TCT1; in the data active = inhibition above about 60%
HDAC3 inhib = human HDAC3 inhibition | AID 2718 | O15379 | recombinant HDAC3, fluorogenic peptide/trypsin coupled, fluorescence | inhibition, % at 8.3 µM | 320,000 tested, 0.15% active; in the data active = inhibition above about 26%, passing the limit was not always enough
ANO1 activ = activators or potentiators of mouse TMEM16A chloride channel; B-score at 10 µM; AID 623877; Q8BHY3; HEK293 TMEM16A/YFP-H148Q/I152L, iodide quench fluorescence; stronger effect = lower value; 340,000 tested, 0.3% active;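 active = fluorescence-ratio B-score plate-corrected deviation score at least 3 library SD below zero, with starting fluorescence score within 5 deviations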;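 note: channel opened by trigger with iodide after compound preincubation; score built on the fluorescence ratio of max minus min over baseline; more negative score means more quench and so TMEM16A activation or potentiation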
CHT PAM = allosterically activates the human high affinity choline transporter. Q9GZV3. CHT-expressing cells, membrane potential dye, choline EC20; stronger effect = higher value; LV-AA mutant CHT in HEK293 cells. B-score at 10 µM. 310,000 tested, 0.49% active. AID 488977;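 active = initial fluorescence not abnormally high and integrated response B-score, plate-corrected, over 3 SD above library mean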
CHT inh conf = confirmation of human choline transporter CHT inhibitors; shares compounds with CHT block; 2,400 tested, 70% active; CHT activity remaining % of control (stronger effect = lower value), % at 10 µM; CHT-expressing cells, choline membrane potential dye; LV-to-AA substituted CHT, HEK293 cells;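 active = choline transporter activity left, mean of duplicates at 10 µM, below buffer-only control mean minus 3 SD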;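 note: depolarization triggered by choline at its EC90 following an EC20 pre-addition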
HEK293 MPD ctr = counter-screen for CHT inhibitors: effect in parental HEK293 cells; 2,400 tested, 4% active; AID 493222; membrane potential ratio readout (active if shifted either direction beyond buffer ±3SD; no single direction) at 10 µM; membrane potential dye, choline response; active = decrease or increase beyond buffer ±3SD; shares compounds with CHT block;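 note: parental cells lack the transporter so any hit is non-specific; ratio is peak minus trough fluorescence over baseline after EC90 choline challenge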
TMEM16A reconf = re-confirmation of mouse TMEM16A chloride channel inhibitors; shares compounds with TMEM16A inh; HEK293 TMEM16A/YFP-H148Q, iodide quench fluorescence; ionomycin added to raise cell calcium; inhibition, % at 10 µM; 2,300 tested, 39% active; AID 652189;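 active = mean duplicate percent inhibition, scaled so buffer wells are 0 and the reference blocker 100, over three buffer SD above buffer mean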
TMEM16A Ca cntr = calcium mobilization counter-screen hit for TMEM16A inhibitor series | 2,300 tested, 2% active | shares compounds with TMEM16A inh | TMEM16A/YFP HEK293, Fluo4 calcium mobilization | calcium response (% of ionomycin), % at 10 µM;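 active = duplicate-averaged calcium signal over 20% of the ionomycin maximum, relative to buffer baseline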;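 note: each well's signal is peak minus trough fluorescence divided by its pre-addition baseline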
YFP-HEK293 quench = acts in parental YFP-HEK293 cells lacking TMEM16A, counter-screen | shares compounds with TMEM16A inh | YFP ratio F(max-min)/F0 at 10 µM | 2,300 tested, under 10 active | AID 652233 | iodide YFP quench, ionomycin;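 active = yellow fluorescent protein signal ratio exceeding the buffer control mean by over 5 SD of those controls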;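 note: ratio is mean of duplicate wells from kinetic YFP trace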
ClC-1 inh = blocks the rat ClC-1 voltage-dependent chloride channel. ratio percent, % at 10 µM. AID 652236. shares compounds with TMEM16A inh. CHO ClC-1-YFP, iodide influx fluorescence quench; iodide control reads 0, buffer control 100. 2,300 tested, under 10 active;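 active = duplicate-mean ratio percent above the mean of iodide-only control wells, which defines zero, plus 5 of their SD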;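 note: higher percent means stronger block of ClC-1 iodide influx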
Hits are given with their value; 0 = inactive; - = no result shown.

SMILES | CHT block | TMEM16A inh | PHOSPHO1 block | HDAC3 inhib | ANO1 activ | CHT PAM | CHT inh conf | HEK293 MPD ctr | TMEM16A reconf | TMEM16A Ca cntr | YFP-HEK293 quench | ClC-1 inh
COc1cc2nc(CN3CCN(S(=O)(=O)c4ccccc4)CC3)[nH]c(=O)c2cc1OC | - | - | - | - | 0 | - | - | - | - | - | - | -
NC(=S)NN=Cc1nccc2ccccc12 | - | - | - | - | 0 | - | - | - | - | - | - | -
O=C(NCc1nnc(SCC(=O)N2CCCC2)o1)c1ccco1 | 0 | 0 | 0 | 0 | 0 | 0 | - | - | - | - | - | -
CCOC(=O)CC1CCCCN1C(=O)c1cc(COc2cccc3cnccc23)on1 (centres undefined) | -5.39 | 25 | 0 | 0 | 0 | 0 | 69.5% | 0 | 46.5% | 0 | 0 | 0
Fc1cccc(Cc2noc(CN3CCN(C4CCc5ccccc5C4)CC3)n2)c1 (centres undefined) | 0 | 0 | 0 | 0 | 0 | 0 | - | - | - | - | - | -
COc1ccc(-c2csc(NCc3ccco3)n2)cc1C | 0 | 0 | 0 | 0 | 0 | 0 | - | - | - | - | - | -
Cc1ccc(C)c(S(=O)(=O)C(C#N)c2nc3ccccc3nc2N2CC(C)OC(C)C2)c1 (centres undefined) | -8.1 | 25 | 0 | 0 | 0 | 0 | 41% | 0 | 18% | 0 | 0 | 0
CCC(C)(C)NC(=O)Cn1c(=O)oc2cc(S(=O)(=O)N3CC(C)CC(C)C3)ccc21 (centres undefined) | 0 | 0 | 0 | 0 | 0 | 0 | - | - | - | - | - | -
O=c1cc(-c2ccccc2)nc2c(-c3ccccc3)c(C(F)(F)F)[nH]n12 | -5.73 | 100 | 0 | 0 | 0 | 0 | 68.8% | 0 | 58.0% | 0 | 0 | 0
Cc1cc(C)c(C)c(S(=O)(=O)N[C@@H](C)C(=O)OCc2cc(=O)n3cc(Br)ccc3n2)c1C | 0 | 0 | 0 | 0 | 0 | 0 | - | - | - | - | - | -
FC(F)(F)c1cccc(-c2nc3nc(Cl)c(Cl)nc3[nH]2)c1 | -7.8 | 25 | 0 | 0 | 0 | 0 | 50% | 0 | 31% | 0 | 0 | 0
CC(=O)Nc1ccc(/C=N/N2C(C)CCCC2C)cc1 (centres undefined) | 0 | 0 | 0 | 0 | 0 | 0 | - | - | - | - | - | -
CCCC(=O)Nc1c2c(nn1-c1ccc(C)cc1)CS(=O)(=O)C2 | -6.1 | 100 | 0 | 0 | 0 | 0 | 0 | 0 | 0 | 0 | 0 | 0
CC(C)(C)OC(=O)NC(CC(=O)OCc1ccccc1)C(=O)O (centres undefined) | 0 | 0 | 0 | 0 | 0 | 0 | - | - | - | - | - | -
Cc1ccc(C)c(CN2CCC(CNC(=O)Nc3ccc(F)c(Cl)c3)CC2)c1 | 0 | 0 | 0 | 0 | 0 | 0 | - | - | - | - | - | -
O=C(NNC1=C(C(=O)C(F)(F)F)CCC1)c1ccc(Cl)cc1 | -5.1 | 25 | 0 | 0 | 0 | 0 | 40% | 0 | 24% | 0 | 0 | 0
N#CC(C#N)=c1ccc2c(c1)N1C3=C(CCCC3)CC3CCCCC31N=2 (centres undefined) | -11.2 | 25 | 0 | 0 | 0 | 0 | 62.2% | 0 | 0 | 0 | 0 | 0
COc1ccc(OC)c(C(C(=O)NCc2ccco2)N(C(=O)Cn2nnc3ccccc32)C(C)C)c1 (centres undefined) | 0 | 0 | 0 | 0 | 0 | 0 | - | - | - | - | - | -
C=CC[C@H](CC(=O)N(CCO)Cc1ccccc1)C(=O)N[C@@H](COC(=O)[C@H](CC=C)CC(=O)OC(C)(C)C)Cc1c[nH]c2ccccc12 | - | - | - | 0 | 0 | - | - | - | - | - | - | -
COc1ccc(OCCSc2nnc(C)n2-c2ccccc2)cc1 | -4.99 | 100 | 0 | 0 | 0 | 0 | 0 | 0 | 0 | 0 | 0 | 0
CC1=C(CCN2CCN(C(C)C)C(CCO)C2)C(C)(C)CCC1 (centres undefined) | 0 | 0 | 0 | 0 | 0 | 0 | - | - | - | - | - | -
CCn1c(N2CCN(S(=O)(=O)c3ccc(Cl)cc3)CC2)nc2ccccc21 | -12 | 25 | 0 | 0 | 0 | 0 | 44% | 0 | 0 | 0 | 0 | 0
Cc1onc(-c2ccccc2)c1C(=O)NC(=S)NNC(=O)c1ccncc1 | 0 | 0 | 0 | 0 | 0 | 0 | - | - | - | - | - | -
O=c1c2cc(Br)ccc2nc(-c2ccc(Cl)cc2)n1O | -6.12 | 25 | 0 | 0 | 0 | 0 | 41.2% | 0 | 39.0% | 110.0% | 0 | 0
COc1ccc(-c2nc(CN3CCN(c4ncnc5ccccc45)CC3)c(C)o2)c(OC)c1 | -5.1 | 100 | 64.2 | 0 | 0 | 0 | 51.9% | 0 | 19.5% | 0 | 0 | 0
SMILES | CHT block | TMEM16A inh | PHOSPHO1 block | HDAC3 inhib | ANO1 activ | CHT PAM | CHT inh conf | HEK293 MPD ctr | TMEM16A reconf | TMEM16A Ca cntr | YFP-HEK293 quench | ClC-1 inh
Cc1nc2ccccc2c2oc(C(=O)N3CCN(C4CCCCC4)CC3)cc12 | 0 | 0 | 0 | 0 | 0 | 0 | - | - | - | - | - | -
O=c1c2c3c(sc2nc2n1CCCS2)CCCC3 | 0 | 0 | 0 | 0 | 0 | 0 | - | - | - | - | - | -
Cc1ccc(CNC(=O)c2ccccc2NS(=O)(=O)c2ccc(Cl)nc2)cc1 | -5.7 | 100 | 0 | 0 | 0 | 0 | 54% | 0 | 18% | 0 | 0 | 0
CC(c1ccco1)N(C(=O)c1ccccc1NS(=O)(=O)c1ccc(Cl)c([N+](=O)[O-])c1)c1ccccn1 (centres undefined) | -7.79 | 100 | 0 | 0 | 0 | 0 | 66.4% | 0 | 26.5% | 0 | 0 | 0
O=C(NNC(=O)C1CCN(Cc2cccc(F)c2)CC1)c1cccc(Cl)c1 | 0 | 0 | 0 | 0 | 0 | 0 | - | - | - | - | - | -
O=C(O)c1ccc2c(=O)n(-c3ccc(F)c(Cl)c3)c(=S)[nH]c2c1 | 0 | 0 | 0 | 0 | 0 | 0 | - | - | - | - | - | -
C=CCc1ccc(O)c(-c2cc(CC=C)ccc2O)c1 | -9.85 | 100 | 0 | 0 | 0 | 0 | 36.4% | 0 | 31.5% | 0 | 0 | 0
CC(C)c1ccc2c(c1)C1(NN=C(c3ccccc3)S1)C(=O)N2 (centres undefined) | -6.6 | 25 | 0 | 0 | 0 | 0 | 56% | 0 | 29% | 0 | 0 | 0
O=C(COc1ccccc1Br)c1ccc(O)cc1O | -5.74 | 100 | 0 | 0 | 0 | 0 | 53.5% | 0 | 0 | 0 | 0 | 0
O=S(=O)(NCCNc1ncc(C(F)(F)F)cc1Cl)C(F)(F)F | -9.6 | 100 | 0 | 0 | 0 | 0 | 42% | 0 | 35% | 0 | 0 | 0
CC1=NN(C(=O)c2ccc(Br)cc2)C(O)(C(F)(F)OC(F)(F)F)C1 (centres undefined) | -5.1 | 100 | 0 | 0 | 0 | 0 | 44% | 0 | 29% | 0 | 0 | 0
O=S(=O)(Nc1nc(-c2ccccc2)cs1)c1cccc(C(F)(F)F)c1 | -7.7 | 100 | 0 | 0 | 0 | 0 | 51% | 0 | 25% | 0 | 0 | 0
Cc1ccc(S(=O)(=O)NCc2ccc(C(=O)NCCCN3CCN(C)CC3)cc2)cc1 | 0 | 0 | 0 | 0 | 0 | 0 | - | - | - | - | - | -
